Inhibition data for 97 compounds are collected here from PubChem BioAssay AID1578 (Sanford-Burnham Center for Chemical Genomics, 2009).

About 3,000 (1%) of roughly 290,000 compounds were called active. This is one part of a sample in which actives are shown more often than they occur. A number with no mark means an inactive call. Cut-off read from the data, not from the text of the source: active = inhibition mostly above about 36% (no sharp cut-off); inactive = mostly below about 34%.

This assay in a line: NOD1 signaling inhibitors, primary screen, cell-based, luminescence, uHTS (AID 1578).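 Note: HEK-293T reporter cells stimulated with the NOD1 agonist gamma-tri-DAP.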 The conditions noted are these: NOD1-driven NF-kB luciferase reporter cells, at 4 µM, stronger effect = higher value.
As for `CN(Cc1ccccc1)c1ncnc2sccc12`, the inhibition was 32.5%. In the case of `COc1ccc(C(=O)NNC2=Nc3cccc4cccc2c34)cc1`, the inhibition is 11.1%. In the case of `Cc1cccc(NC(=O)NCC2CCN(c3ccc(S(=O)(=O)N4CCOCC4)cc3)CC2)c1` it was -10.9%; in that of `COCCn1c(SCC(=O)NCc2ccccc2)nc2ccccc21`, 6.7%.

On to `Cc1onc(-c2ccccc2Cl)c1C(=O)OCC(=O)c1c(N)n(C)c(=O)n(C)c1=O`, for which the inhibition was -8.2%. In the case of `CC(=O)Nc1c(C)cc(S(C)(=O)=O)cc1C` it was -12.2%; in that of `c1ccc2c(c1)CCN(c1ncnc3c1[nH]c1ccccc13)C2`, 81.6%. In the case of `O=S(=O)(/N=C(/Nc1cc(N2CCOCC2)ncn1)c1ccccc1)c1ccccc1` it was 0.2%; in that of `COc1cc(/C=N/n2c(C)nc3ccccc3c2=O)cc(OC)c1O`, -6.8%; in that of `O=c1[nH]c(/C(Cl)=C/c2cc(Cl)ccc2O)nc2cc(Cl)ccc12`, 81.7% (active). As to `COc1ccc(N2CCN(C(=O)C(C)(C)Oc3ccc(Cl)cc3)CC2)cc1`, the inhibition was -14.6%. In the case of `CCCC(=O)NC(c1cccs1)c1cc(Cl)c2cccnc2c1O` (configuration not stated), the inhibition was 55.3% (active). In the case of `Cc1ccc(NC(=O)CCn2cccc2)cc1` it was 3.6%; in that of `O=c1cc(C(F)F)oc2c1ccc1ccccc12`, 27.3%; in that of `COc1ccc2c(CSc3nnc(-c4cccnc4)n3-c3ccccc3F)cc(=O)oc2c1`, -12.1%.

As for `CCCCN(C)Cc1c(C)[nH]c2c(Cl)cccc2c1=O`, the inhibition is -15%. As to `CC(=O)c1cccc(Nc2ccc(-c3ccccc3F)nn2)c1`, the inhibition is -57.9%.

As to `CCCc1n[nH]c2c1C(=O)C(C(=O)OC)C(C)(C)C2` (configuration not stated), the inhibition is 11.5%.

For the compound `CSCCOC(=O)C1=C(C)NC(=O)NC1c1ccc2c(c1)OCO2` (configuration not stated), the inhibition is -24.6%. On to `NS(=O)(=O)c1ccc(N=Nc2ccc(O)c3ncccc23)cc1`, for which the inhibition is -6.1%. With `CC/C(=N\NC(=O)c1ccc(Br)cc1)c1ccccc1`, the inhibition is -30.9%. In the case of `Cc1cc(NC(=O)CSc2nc3ccccc3c(=O)n2Cc2ccccc2)no1` it was 5%; in that of `O=C(NCCCN1CCCC1)[C@H](CSCc1ccccc1)N1Cc2ccccc2C1=O`, -6.7%. In the case of `Oc1ccc(-c2nc3ccccc3s2)cc1` it was -6.1%. In the case of `Cc1[nH]c2ccccc2c(=O)c1C(=O)/C=C/c1ccccc1`, the inhibition is 79.7% (active).

As to `Cc1ccc(C(=O)Nc2cccc(C(=O)NCc3ccccc3)c2)cc1`, the inhibition is -41.3%. Regarding `Cc1ccccc1-c1nc(CN2CCCC2c2ccc(F)cc2)c(C)o1` (configuration not stated), the inhibition is -29.5%. In the case of `Cc1ccccc1N(C(=O)Cc1ccsc1)C(C(=O)NC1CCCCC1)c1ccc(F)cc1` (configuration not stated) it was -25.2%; in that of `CS(=O)(=O)c1nc(-c2ccc(F)cc2)cc(C(F)(F)F)n1`, 103% (active); in that of `CC(c1ccccc1)n1c(N2CCNCC2)nc2c1c(=O)[nH]c(=O)n2C` (configuration not stated), -36.1%. In the case of `COc1ccc2c(c1)N(C)/C(=C/c1cccc[n+]1C)S2` it was 2.2%; in that of `COc1cc(/C=C(/C#N)c2nc(-c3cc4ccccc4oc3=O)cs2)cc([N+](=O)[O-])c1O`, 6.6%; in that of `CCCOc1ccc(/C=C/C(=O)Nc2ccc([N+](=O)[O-])cc2C)cc1`, 0.8%. In the case of `O=C(Nc1ccon1)c1ccc(S(=O)(=O)N2CCOCC2)cc1` it was -5.1%; in that of `Cc1cc(C(=O)CSc2nnc(NCc3ccccc3)s2)c(C)n1C`, -18.8%; in that of `COc1ccc(OC)c(-n2nnnc2SCC(=O)N2CCN(C(=O)c3ccco3)CC2)c1`, -16.1%.

Turning to `Cc1cc(O)c(C(=O)/C=C/c2ccccc2)c(=O)o1`, the inhibition was 0.7%. In the case of `Cc1nc2sc(-c3ccccc3)cc2c(=O)n1N` it was 29.8% (active); in that of `CCOc1cccc(C(=O)Nc2ccc(S(=O)(=O)Nc3cc(C)on3)cc2)c1`, -2%. In the case of `Nc1nc2ccccc2n1C(=O)c1ccccc1` it was -26.6%. In the case of `C/C(=N\NC(=O)c1cccc2ccccc12)c1cccs1` it was -68.3%. Take `COc1ccc(-c2cc(NCCc3ccncc3)n3ncnc3n2)cc1`: the inhibition was 2.6%. `COc1ccccc1-n1cc(-c2ccc(Br)cc2)[nH]c1=S`: the inhibition was -0.3%.

As for `CCOC(=O)C1(CCc2ccccc2)CCN(C(=O)CCn2cnnn2)CC1`, the inhibition was -48%. Consider `C=CCn1c(Sc2ncc([N+](=O)[O-])s2)n[nH]c1=O`, for which the inhibition was 30.1% (active). For the compound `CCSC1=C(C#N)C(c2ccccc2Cl)C(C(=O)c2cccs2)C(O)(C(F)(F)F)N1` (configuration not stated), the inhibition was 64.5% (active).

Turning to `COc1ccc(N2CCN(C(=O)CSc3nnc4c(C)cc5ccccc5n34)CC2)cc1`, the inhibition was -15.6%.

On to `CC(C)N1CCN(Cc2nc(-c3ccccc3)cs2)CC1CCO` (configuration not stated), for which the inhibition was -44.6%. In the case of `CN(C)C(CNC(=O)/C=C/c1cccc(Cl)c1)c1ccccc1` (configuration not stated) it was -22.7%; in that of `CCNc1nc(NCC)n2c(SCC(=O)Nc3ccccc3[N+](=O)[O-])nnc2n1`, -16.6%. In the case of `CCCc1nnc(NC(=O)Cn2c(=O)oc3cc(Br)ccc32)s1` it was -17.9%. `Cc1ccc(N2CCC(N3CCN(C4CCCCC4)C(CCO)C3)CC2)cc1` (configuration not stated): the inhibition was -17.5%. As to `COC(=O)/C(=C\c1ccc(O)cc1)c1nc2ccccc2[nH]1`, the inhibition is -44.4%. In the case of `N#Cc1c(N)nc(Sc2ccc(Cl)cc2)c(C#N)c1-c1ccccc1Cl` it was 83.1% (active).

`CCc1cccc(NC(=O)CCS(=O)(=O)c2ccc3c(c2)NC(=O)CO3)c1`: the inhibition is -12.9%. `Cc1ccc(CNC(=O)Nc2ccc(OC(F)(F)F)cc2)n1C`: the inhibition was -21.3%. Consider `CCC(=O)Nc1nc2c(s1)COc1ccccc1-2`, for which the inhibition is 8.2%. Regarding `Cc1ccc(S(=O)(=O)N(C)C)cc1NC(=O)C1CCCC1`, the inhibition is 18.4%.

Regarding `O=C(CSc1ncccc1C(=O)O)NC12CC3CC(CC(C3)C1)C2`, the inhibition is -37.8%.

With `N#C/C(=C\c1ccc(O)c([N+](=O)[O-])c1)C(=O)NCc1ccccc1`, the inhibition is -13.6%.

`CCOC(=O)C1=C(C)n2c(s/c(=C/c3cccc([N+](=O)[O-])c3)c2=O)=NC1c1ccc(O)c(OC)c1` (configuration not stated): the inhibition is 95.3% (active). As to `Cc1ccc2c(c1)C(=O)c1c(C(=O)O)cccc1-2`, the inhibition is -14.6%. Regarding `COc1ccc(/C=C/c2nc3ccccc3n2Cc2ccccc2OC)cc1`, the inhibition was 5.5%. In the case of `COc1ccc(Cn2c(C)c(C)c(C#N)c2NC(=O)Nc2ccc(F)cc2)cc1` it was -50%.

In the case of `COc1cc(CCNC(=O)c2ccccc2NC(=O)C2=C(C)OCCS2)cc(OC)c1OC`, the inhibition was 17.9%. In the case of `COC(=O)CCC(=O)N(C)CC1CCCN(CCc2cccc(C(F)(F)F)c2)C1` (configuration not stated) it was 6.2%. In the case of `Cc1nc(Cl)c2c(n1)NC(=O)CO2` it was 0.5%.

With `CCN(c1ccccc1)S(=O)(=O)c1cccc(C(=O)N2CCN(S(=O)(=O)c3ccccc3)CC2)c1`, the inhibition is -20.1%.

`Cc1cc(=O)[nH]c(N=N/C(=N/Nc2ccc(O)cc2)c2ccccc2)n1`: the inhibition was 105% (active). Consider `CC1(C)Cc2c(sc(NC(=O)c3ccccc3)c2C(=O)O)CO1`, for which the inhibition is -22.9%. In the case of `Cn1cc([N+](=O)[O-])c(C(=O)Nc2nccs2)n1` it was -14.6%. As to `COc1ccc(CCNC(=O)c2ccc3c(c2)N(Cc2ccc(C)cc2)CCS3)cc1OC`, the inhibition is 8.4%. As for `COc1ccccc1CNC(=O)c1ccccc1OC`, the inhibition was -29.5%. In the case of `Cc1cc(C)c2c(N)c(C(=O)c3ccccc3)oc2n1`, the inhibition is 2%. With `CC(C(=O)O/N=C(\N)c1ccccn1)c1ccc([N+](=O)[O-])cc1` (configuration not stated), the inhibition was -16.2%. In the case of `C=CCN(CC=C)CC(=O)Nc1cccc(Oc2cnccn2)c1` it was 1.4%; in that of `O=[N+]([O-])/C=C/c1ccc2c(ccn2Cc2ccccc2)c1`, -4.4%; in that of `CC1(C)Cc2ccccc2-c2nc3n(c(=O)c21)CCCS3`, 44.3% (active). In the case of `N#C/C(=N\Nc1ccc(Cl)cc1)C(=O)c1ccccc1` it was 66.9%. In the case of `O=C(Nc1nc2c(F)cccc2s1)c1ccc([N+](=O)[O-])o1` it was 7.3%; in that of `COc1ccc(C(=O)NCCCc2nc3ccccc3n2Cc2ccccc2C)cc1OC`, -9.4%; in that of `N#C/C(=C(/O)c1cc2ccccc2o1)c1nc2ccccc2s1`, 65.8% (active).

Regarding `CN(NS(=O)(=O)c1ccc(Cl)cc1)c1nc(C(F)(F)F)nc2ccccc12`, the inhibition was 26%. For the compound `C/C(O)=c1/ccc2cccc3nc(C)nc1c23`, the inhibition was -3.6%. Turning to `CCN1C(=O)N(CC)C2NC(=S)NC21` (configuration not stated), the inhibition was 8.6%.

In the case of `C=CCSc1nc(C)c(Cc2cccc3ccccc23)c(=O)[nH]1`, the inhibition is 41.9% (active). In the case of `CC(C)Cn1c(N)c(C(=O)COC(=O)c2ccc(O)cc2)c(=O)n(C)c1=O` it was -0.8%; in that of `O=S(=O)(Nc1cc(Sc2cccc3cccnc23)c(O)c2ccccc12)c1ccc(F)cc1`, -23.7%; in that of `CCOC(=O)C1=C(CSc2nc3ccccc3s2)NC(=O)NC1c1cccc([N+](=O)[O-])c1` (configuration not stated), 32.6%. `O=c1cc(O)n(-c2ccccc2F)c(=S)[nH]1`: the inhibition was 0%. `COc1ccc(C(=O)C(CN2CCOCC2)c2ccccc2)cc1` (configuration not stated): the inhibition was 38%. For the compound `O=C1NC(=S)N/C1=C\c1cccnc1`, the inhibition is 33.9% (active). In the case of `Brc1ccc2[nH]c3c(N4CCc5ccccc5C4)ncnc3c2c1`, the inhibition is -5.4%.

As to `CC(=O)O/N=C(/c1nonc1N)N(C)C`, the inhibition is -21.6%. Regarding `CN(C)C(=O)Nc1ccccc1CC[N+](=O)[O-]`, the inhibition is -28.5%. In the case of `CC1(C)CC(=O)C2=C(C1)Nc1ccccc1N=C2` it was 59.6% (active); in that of `O=S(=O)(NC1CC1)c1cccc(S(=O)(=O)N2CCCC2)c1`, -9.9%.

As usually defined, the inhibition is the relative decrease from the control value, in per cent.
